This is a sample that favours compounds with a hit; in the whole collection about 13% have one here.
L major viab: Leishmania major promastigote growth inhibition, primary screen; Leishmania major promastigotes, resazurin fluorescence viability; inhibition, % at 10 µM; 200,000 tested, 9% active; AID 1063, 2008; in the data active = inhibition above about 50%;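 note: promastigotes grown with compound for 44 hours at 28 °C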
CHOP inh: inhibitors of CHOP promoter induction, primary screen, cell-based, unfolded protein response, luciferase reporter | 220,000 tested, 3.8% active | CHO-K1 CHOP-promoter luciferase, tunicamycin-induced, 15-18 h | inhibition, % at 10 µM;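 active = compounds that reduced the stress-induced luciferase reporter signal by more than about 70% of percent inhibition, limit read from the data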;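 note: 0% = tunicamycin plus vehicle and 100% = wells without tunicamycin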
RAM network inh: inhibitors of the yeast RAM network, primary screen, dse1pr::URA3 reporter, 5-FOA selection; S. cerevisiae dse1pr::URA3 reporter, 5-FOA growth OD615, 2 d; analog-sensitive cbk1-as2 kinase mutant strain; inhibition, % at 50 µM; 190,000 tested, 1.8% active; AID 868, 2007;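 active = inhibition above a set limit, 3 SD over mean compound inhibition, cut at about 8.4% in these data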;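 note: 0% = DMSO-only wells with no growth and 100% = 10 µM 1-NA-PP1 full growth; inhibition rescues growth on 5-FOA so higher OD means more RAM inhibition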
WT yeast gro inh: growth inhibition of WT strain, primary screen, mitochondrial fusion inhibitor project, WT and mutant strains, chemical genetic. mitochondrial fusion phenotypic screen. inhibition, % at 10 µM. 190,000 tested, 2.1% active; in the data active = inhibition above about 58%; tested in S. cerevisiae
Starred values were filed as active, the others as inactive; · = no result shown.

SMILES | L major viab | CHOP inh | RAM network inh | WT yeast gro inh
CN(C)C(=O)CSc1cccc2cccnc12 | 100* | 30 | 0 | 33
CCOC(=O)C1=C(O)/C(=C/c2cccc(OC)c2O)N=C1C | 63* | 0 | 0 | 5
C=CCn1c(C)cc(C(=O)Cn2ncc(Cl)c(Cl)c2=O)c1C | 87* | 75* | 2 | -28
COc1ccc(-c2csc3nc(C)nc(N4CCN(C(C)=O)CC4)c23)cc1OC | 7 | 12 | 0 | 2
CCOC(=O)CNC(=O)N1CCCC(C(=O)c2ccc3c(c2)OCO3)C1 (configuration not stated) | -4 | -5 | 1 | 2
CS(=O)(=O)N(CC(=O)N1CCN(C(c2ccccc2)c2ccccc2)CC1)C1CCCCC1 | 92* | 79* | 3 | 12
Cc1ccc(S(=O)(=O)Nc2ccc(NC(=O)c3c(F)c(F)c(F)c(F)c3F)cc2)cc1 | 38 | 47 | 2 | 14
COc1ccc(N/C=C(\C(C)=O)c2ccc(OC)c(OC)c2)cc1OC | -5 | 5 | 1 | 13
COc1ccc(/C=N/NC(=O)C2(C)NC(C)(C)Cc3ccccc32)cc1 (configuration not stated) | -6 | 57 | 1 | 14
Cc1nc(NC(=O)CN2CCC(O)(c3ccc(F)cc3)CC2)sc1C | · | -18 | · | ·
O=C(/C=C\c1ccc2c(c1)OCO2)Nc1nnc(SCC(=O)OCc2ccccc2)s1 | 92* | 32 | 2 | -5
COc1ccc(-n2ncc(S(=O)(=O)c3ccccc3)c2-c2ccc(Cl)cc2)cc1 | 99* | -30 | 5 | 53
O=C(CN1CCCCC1)Nc1ccc(S(=O)(=O)N2CCCCCC2)cc1 | 8 | 20 | 1 | 7
CC(C)c1ccc(/C=C/C(=O)NCCCc2ccccc2)cc1 | -1 | 1 | 8.6* | 61*
CNC(=O)CCc1nc(-c2ccc(C(C)(C)C)cc2)no1 | -2 | 94* | -1 | -6
Cc1ccc(/C=C/C(=O)N2CCC(Cc3ccccc3)CC2)cc1 | 43 | 87* | 4 | 67*
O=C(c1csc(Nc2ccccc2Cl)n1)N1CCCC1 | 11 | -3 | 0 | 69*
CSc1ccc(CN2CCN(C(=O)c3ccncc3)CC2)cc1 | 74* | 25 | 3 | 15
N#CC1=C2SCC(O)(c3ccccc3)N2C(=O)CC1c1ccccc1F (configuration not stated) | 99* | -9 | 1 | 15
S=C1NCN(Cc2cccnc2)CN1Cc1ccccc1 | · | 13 | · | ·
CSC1=NCCN1C(=O)c1c(-c2ccccc2Cl)noc1C | 0 | 89* | 2 | -5
CN1CCc2c(sc(/N=C/c3cc(C(C)(C)C)ccc3O)c2C#N)C1 | · | 18 | · | ·
COC(=O)c1cn(C(=O)/C=C/c2ccc(OC)c(OC)c2)c2ccccc12 | 26 | 48 | 3 | 5
COc1ccc(-c2cc(C(F)(F)F)nc(NC3CCCC3)n2)cc1OC | 16 | 73* | 2 | ·
O=[N+]([O-])c1cc(C(F)(F)F)cc([N+](=O)[O-])c1Sc1n[nH]c(C(F)(F)F)n1 | · | 18 | · | ·
SMILES | L major viab | CHOP inh | RAM network inh | WT yeast gro inh
CC(=O)c1c(O)cc(C)n(-c2ccc(F)cc2)c1=O | -3 | -5 | -2 | -5
Cc1cccc(C(=O)NC(=S)Nc2ccc(S(=O)(=O)N3CCCCC3)cc2)c1 | 100* | 26 | 2 | 31
O=C(CN1CCCC1)N/N=C/c1ccc(-c2cccc(Cl)c2)o1 | 100* | -6 | 0 | 2
CCCOC(=O)c1ccc(NC(=O)CSC2=Nc3ccccc3C3CC=NN23)cc1 (configuration not stated) | 98* | 21 | 5 | -4
O=C(CC1C(=O)CCCC1=O)c1ccccc1 | -4 | 0 | 1 | -18
Cc1cc2nc(CS)[nH]c2cc1C | · | -6 | · | ·
COc1cc2c(C(=O)NCc3ccc(C)o3)cn(CC(C)C)c(=O)c2cc1OC | 0 | -13 | 1 | 74*
C/C=C/Cn1c(SCc2ccc(Cl)cc2)nc2c1c(=O)[nH]c(=O)n2C | 14 | 76* | 6 | 1
CCOC(=O)C1=NN(c2ccccc2)C(=O)/C1=C\c1ccc(N(C)C)cc1 | 89* | -81 | 4 | 7
c1cnc(N2CCN(c3cnccn3)CC2)nc1 | 3 | -4 | 0 | -2
CN(C(=O)Cc1noc2ccccc12)c1ccccc1 | -6 | 8 | 0 | 0
CNC(=O)NC(=O)C(C)OC(=O)c1cc2c(s1)CCCCC2 (configuration not stated) | -5 | 51 | 0 | -4
Cc1nn(C(=O)C2CC2)c(C)c1Sc1ccc(Cl)cc1 | -6 | 4 | 2 | 79*
Cc1ccsc1/C=N/N1CCN(c2ccccc2)CC1 | 53* | -46 | 2 | -2
Cc1ccc(OCC(=O)NNc2c3ccccc3nc3ccccc23)cc1 | 97* | 30 | 3 | 36
COCCn1nnnc1C(c1ccccc1)N1CCN(c2ccccc2)CC1 (configuration not stated) | 1 | 1 | 0 | -8
COc1ccc(NC(=S)NNc2ccc(S(=O)(=O)Nc3ccccc3C(=O)O)cc2[N+](=O)[O-])cc1 | · | 0 | · | ·
CCc1nc2n(n1)C(O)c1cc([N+](=O)[O-])ccc1S2 (configuration not stated) | · | 3 | · | ·
COc1ccc(/C=C/S(=O)(=O)NCc2ccccc2)cc1OC | -11 | 8 | 2 | 15
COc1cc(NC(=O)Cn2nc(Cc3cccnc3)c3ccccc3c2=O)cc(OC)c1OC | -3 | 16 | 2 | -2
O=C(CSc1nc(C2CC2)nc2ccccc12)N1c2ccccc2Sc2ccc(C(F)(F)F)cc21 | 16 | -43 | 3 | 12
Cc1ccc(Nc2nc(-c3ccc(S(=O)(=O)N4CCCC4)cc3)cs2)cc1C | 90* | 44 | 4 | 11
CCC(=O)c1ccc(OCC(O)CN(C)C2CCCCC2)cc1 (configuration not stated) | 92* | 35 | 0 | 15
NC(=O)C1(N2CCCCC2)CCN(CC(=O)Nc2cc(Cl)ccc2Cl)CC1 | 9 | 76* | 3 | -15
COc1cc(/C=N/OCC(=O)NC2CCCCC2C)ccc1OCc1ccc(Cl)cc1 (configuration not stated) | 83* | 41 | 11* | 22
Cc1ccc(N=Cc2c(O)n(-c3cc(Cl)ccc3N3CCOCC3)c(=O)c3ccccc23)cc1C | 70* | -17 | 5 | 8
